Compounds with a hit are over-represented: about 6.5% of the library has one in this group of screens.
Autofluor 339: intrinsic fluorescence of library compounds, ex339/em460 – biochemical, MLSMR library, data from DPM-DC assay, artefact control, profiling panel | fluorescence fold increase at 10 µM | hit rate 5.5% among 65,000 | compound autofluorescence, ex339/em460 nm, NADH buffer; active compounds read high; 1 = no-compound wells, NADH background;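 active means at 10 µM, mean starting fluorescence two-fold or more over control wells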;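 further: signal is the first read of a kinetic run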
NADH enzymes: inhibitors of enzymes used to reach an NAD/NADH endpoint; hit rate 0.02% among 65,000; IC50, µM (series often up to 10 µM), inactives show at the top dose inhibition; coupled PK/LDH NADH assays, four targets;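 active means single-dose screening hits from any of four coupled enzyme assays that gave an IC50 when retested across doses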;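 further: the DPM-DC format reads NADH fluorescence rather than 340 nm absorbance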
PMK inhibit: inhibitors of Streptococcus pneumoniae phosphomevalonate kinase; purified PMK, PK/LDH-coupled NADH absorbance 340 nm; inhibition, % at 10 µM; hit rate 0.49% among 65,000; AID 539;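 active means top-ranked compounds by inhibition in the single 10 µM screen, taking a fixed number of the strongest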;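 further: 0% = full reaction with DMSO carrier and 100% = background rate without enzyme reaction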
A340 absorber: compound absorbs light at 340 nm. compound absorbance at 340 nm, fold over control. 65,000 tested, under 10 active. fold change at 10 µM. AID 708;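 active means at 10 µM dose, initial 340 nm absorbance at least 2 fold that of control wells; inactive means change under 2 fold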;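 further: initial absorbance extrapolated from kinetic A340 decline of NADH oxidation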
DPM-DC inhibit: blocks S. pneumoniae diphosphomevalonate decarboxylase. purified DPM-DC, PK/LDH coupled NADH fluorescence. calls only at 10 µM. hit rate 0.49% among 65,000;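 active means the 320 compounds with the highest percent inhibition in the single-dose primary screen, excluding strongly autofluorescent ones, cut at about 32% in these data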;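 further: kinetic rate of NADH fluorescence loss reporting ADP formed by the decarboxylase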
MK inhibit: blocks S. pneumoniae mevalonate kinase | purified MK, PK/LDH-coupled NADH absorbance 340 nm | hit rate 0.48% among 65,000 | inhibition, % at 10 µM;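 active means ranked among the strongest by inhibition in the single 10 µM screen, a fixed top-ranked set picked for dose follow-up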
Active calls of the source: *; i = inactive; . = no result given; + = active, no number.

SMILES	Autofluor 339	NADH enzymes	PMK inhibit	A340 absorber	DPM-DC inhibit	MK inhibit
CCOC(=O)c1[nH]c(C)c(C(=O)NCc2cccnc2)c1C	1.08	2.0%	2.0	1.01	i	4.0
C(=N\C(/N=C/c1ccco1)c1ccco1)/c1ccco1	2.05*	3.0%	0.0	1.03	i	0.0
O=c1nc2n(c3sc4c(c13)CCC4)Cc1ccccc1-2	2.25*	9.0%	11.0	1.06	.	7.0
C/C(=N\O)c1c(C)c2ccccc2n1C	1.11	4.0%	10.0	1.02	i	1.0
CCN(CC)C(=O)CSc1nc(C)cc(-c2cccs2)c1C#N	1.12	10.0%	8.0	1.08	i	11.0
CCOCCCNC(=O)C(NC(=O)CC1NC(=O)NC1=O)c1ccc(Cl)cc1 (configuration not stated)	1.13	7.0%	7.0	0.97	i	7.0
CCn1nnc(NC(=O)c2ccc(-c3ccc(Cl)cc3)o2)n1	2.09*	3.0%	11.0	1.03	i	5.0
CCN1C(=O)c2ccc(-c3nc4ccccc4c(=O)o3)cc2C1=O	2.17*	5.0%	5.0	1.07	.	5.0
CCn1c(C(=O)Nc2ccsc2C(=O)OC)cc2sc(Cl)cc21	2.15*	13.0%	0.0	1.12	.	26.0
CCCOc1ccc2oc(=O)c3c(c2c1)CCCN3C(=O)CN1CCN(c2ncccn2)CC1	1.86	15.0%	8.0	1.1	i	15.0
COc1ccc(-n2c(NC(=O)c3ccco3)c(C#N)c3nc4ccccc4nc32)cc1	3*	20.0%	14.0	1.11	+	9.0
CCOc1ccc(C2C=C(c3ccc(C)cc3)Nc3ncnn32)cc1 (configuration not stated)	3.59*	10.0%	8.0	1.12	.	12.0
CN(CC(=O)N1CCc2ccccc21)S(=O)(=O)c1cccc2cccnc12	1.08	5.0%	9.0	1.01	i	7.0
O=c1c2c(nc3cc(-c4ccccc4)[nH]n13)CCC2	3.4*	12.0%	10.0	0.99	i	6.0
COC(=O)C1=C(C)NC2=C(C(=O)CCC2)C1c1coc2ccccc2c1=O (configuration not stated)	1.48	8.0%	14.0	1.06	i	11.0
Cc1cc(C)cc(-n2nnc(C(=O)NCc3ccccc3Cl)c2N)c1	1.07	5.0%	10.0	0.98	i	4.0
O=C1CN(C(=O)COc2ccccc2)CCN1	1.12	6.0%	12.0	1.05	i	6.0
CCOC(=O)c1c(C)[nH]c(C(=O)C(C)OC(=O)c2cccc(OCc3c(C)noc3C)c2)c1C (configuration not stated)	1.07	4.0%	11.0	1.01	i	0.0
COC1(c2cc(-c3ccccc3)nc(N)n2)CCCCC1	1.3	2.0%	2.0	0.99	i	4.0
CC(=O)N(Cc1cccnc1)Cc1cc2ccc(C)cc2[nH]c1=O	1.37	9.0%	11.0	1.05	i	8.0
C=CCn1c(NCc2ccccc2)nc2ccccc21	1.04	8.0%	25.0*	0.99	i	0.0
CCOC(=O)Cc1csc(-n2sc3ccccc3c2=O)n1	1.17	55.0%	16.0	1.01	+	67.0*
CC(C)OCCCn1c(=S)[nH]c2ccc(N3CCOCC3)cc2c1=O	3.69*	15.0%	15.0	1.04	i	5.0
COc1ccccc1N1CCN(C/C=C/c2ccc(N(C)C)cc2)CC1	1.24	12.0%	0.0	1.09	i	35.0
CCc1nn(C(C)C(=O)NCCc2ccc(OC)c(OC)c2)c(=O)c2cc3occc3n12 (configuration not stated)	1.04	11.0%	26.0*	1.02	i	7.0
O=C(CCn1c(=O)c2sccc2n(Cc2cc(=O)n3ccccc3n2)c1=O)NCc1ccco1	2.21*	10.0%	17.0	1.1	i	6.0
CCc1ccc2[nH]c(=O)c(CN(Cc3ccco3)S(=O)(=O)c3ccc4c(c3)OCCO4)cc2c1	1.39	11.0%	18.0	1.03	i	8.0
CCC(C)NC(=O)CCC(=O)Nc1ccc2nc(N3CCOCC3)cc(C)c2c1 (configuration not stated)	4.96*	4.0%	8.0	1.05	.	0.0
CCCOC(=O)C1=C(C)NC2=C(C(=O)CCC2)C1c1cccs1 (configuration not stated)	1.72	8.0%	13.0	1.06	i	9.0
